This is part of a sample that, as a whole, favours compounds with a hit. Of some 83,000 tested, about 20% had one in any assay.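 In brief: 96-well plates, 48 h treatment, single concentration, percent growth endpoint.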 Values without a mark were called inactive. Activity calls are given as the source filed them. The calls were made as follows: active = growth percent below 10; inactive = the rest.
Columns and labels:
Assay in all cases: NCI-60 one-dose screen, 48 h (100 = growth as untreated, 0 = no growth, -100 = all killed)
Conditions in all cases: 10 µM unless noted
K-562 leukemia = system: K-562 leukemia
MALME-3M melanoma = system: MALME-3M melanoma
MDA-MB-231 breast = system: MDA-MB-231 breast
RXF 393 renal = system: RXF 393 renal
SF-268 CNS = system: SF-268 CNS
SF-295 CNS = system: SF-295 CNS
SF-539 CNS = system: SF-539 CNS
UACC-257 melanoma = system: UACC-257 melanoma
M14 melanoma = system: M14 melanoma
HCT-15 colon = system: HCT-15 colon
HT29 colon = system: HT29 colon
SNB-75 CNS = system: SNB-75 CNS
SNB-19 CNS = system: SNB-19 CNS
U251 CNS = system: U251 CNS
PC-3 prostate = system: PC-3 prostate
SK-MEL-5 melanoma = system: SK-MEL-5 melanoma
UACC-62 melanoma = system: UACC-62 melanoma
LOX IMVI melanoma = system: LOX IMVI melanoma
SK-MEL-28 melanoma = system: SK-MEL-28 melanoma
SK-MEL-2 melanoma = system: SK-MEL-2 melanoma

Structure (SMILES)	growth (K-562 leukemia)	growth (MALME-3M melanoma)	growth (MDA-MB-231 breast)	growth (RXF 393 renal)	growth (SF-268 CNS)	growth (SF-295 CNS)	growth (SF-539 CNS)	growth (UACC-257 melanoma)	growth (M14 melanoma)	growth (HCT-15 colon)	growth (HT29 colon)	growth (SNB-75 CNS)	growth (SNB-19 CNS)	growth (U251 CNS)	growth (PC-3 prostate)	growth (SK-MEL-5 melanoma)	growth (UACC-62 melanoma)	growth (LOX IMVI melanoma)	growth (SK-MEL-28 melanoma)	growth (SK-MEL-2 melanoma)
CS(=O)(=O)c1ccc(-c2nc3ccccn3c2-c2nc3ccc([N+](=O)[O-])cc3[nH]2)cc1	91.3%	86%	86.5%	101%	94.1%	92.2%	89.5%	106%	97.3%	97.1%	109%	82.9%	99.6%	104%	86.3%	95.2%	88.6%	100%	98%	105%
CCCCCCNC(=O)Oc1ccc(/C(=C(/C)c2ccccc2)c2ccc(OCCN3CCCCCC3)cc2)cc1	-9.12% (active)	12.2%	41.7%	9.02% (active)	62.2%	36.3%	11.1%	-2.81% (active)	-39.7% (active)	9.9% (active)	-13.3% (active)	56%	66.7%	22.1%	38.7%	20.1%	44.2%	-14.5% (active)	44.4%	95.9%
Cn1cc(-c2cc(N)n3nc(-c4cn(C)c5ccc(F)cc45)cc3n2)c2cc(F)ccc21	-26.2% (active)	90.8%	3.73% (active)	26.2%	19.6%	80.1%	-58.5% (active)	101%	20.3%	4.58% (active)	-72.8% (active)	109%	50.1%	-62.4% (active)	63.4%	104%	62.5%	-61.9% (active)	92.4%	110%
CSCCC(C(=O)O)N1C(=O)/C(=C/c2ccc(O)c(O)c2)SC1=S (stereo unspecified)	109%	101%	97.1%	125%	97.6%	96.5%	95.7%	104%	101%	100%	105%	93.6%	97.9%	93.4%	99.2%	99.9%	93.7%	103%	99.5%	133%
COc1ccc(-c2nc3ccc(-c4nnc(SCC(=O)Nc5ccc(C(=O)/C=C/c6ccccc6)cc5)o4)cc3[nH]2)cc1OC	91.6%	97.1%	91.2%	110%	106%	94.9%	83.7%	110%	108%	91.8%	103%	90.3%	107%	93.2%	101%	95.5%	95%	-11.8% (active)	105%	108%
NC(=O)c1cc(-c2ccc3ncnc(N4CCc5cc(F)c(Cl)cc54)c3c2)cnc1N	35.2%	25.1%	34.5%	-17.5% (active)	27.6%	25.3%	-23.4% (active)	54.8%	38.3%	25.8%	21%	-25% (active)	39.5%	40.8%	25%	52.1%	26%	24%	28.8%	-51.5% (active)
Cc1sc2c(c1C)c(=O)nc1c(-c3nc(-c4ccc(F)cc4)no3)n[nH]n12	103%	96.6%	95.5%	120%	103%	98.4%	93.7%	105%	107%	92.5%	110%	85.7%	101%	102%	89.6%	107%	97.8%	93.7%	115%	113%
O=C1Nc2cc(Cl)ccc2/C1=C\c1ccc(OCc2ccc([N+](=O)[O-])cc2)cc1	83.1%	75.1%	66.2%	64.3%	86.4%	68.2%	80.7%	89.5%	83.3%	77.8%	76.8%	57.5%	91%	81.6%	59.4%	84.4%	67.8%	65.8%	84.7%	101%
Nc1cc(-c2c[nH]c3ccc(F)cc23)nc2cc(-c3c[nH]c4ccc(F)cc34)nn12	0.113% (active)	94.9%	70.6%	128%	91.8%	85.4%	87.4%	116%	79.3%	31%	-60.9% (active)	79%	106%	3.43% (active)	78.8%	92.8%	104%	-18.8% (active)	109%	116%
Fc1ccc(-c2cc3nc(C(Cl)Cl)nc(-c4ccccc4)n3n2)cc1	19.2%	47.2%	-10.2% (active)	-62.9% (active)	10.2%	2.73% (active)	-10.6% (active)	-2.11% (active)	26.9%	7.35% (active)	-41.4% (active)	-30% (active)	-6.52% (active)	-58.2% (active)	-24.5% (active)	75.2%	36.2%	86.9%	-7.7% (active)	53.5%
C=CCn1c(SCC(=O)c2ccc(Br)cc2)nnc1-c1c[nH]c2ccccc12	85.5%	90.7%	96.9%	113%	102%	93.2%	91.8%	108%	97.4%	99%	104%	106%	100%	99.9%	78.3%	95.9%	83.1%	–	96.1%	115%
O=C(N/N=C/c1ccc(Br)s1)c1[nH]c2ccc(Br)cc2c1-c1ccccc1	7.72% (active)	55.1%	4.67% (active)	60%	37.2%	14.8%	0.701% (active)	57.2%	2.05% (active)	12.4%	5.61% (active)	39.5%	31.3%	24.4%	28.8%	-27.3% (active)	41.7%	–	63.1%	18.7%
COc1cc(/C=C/C(=O)c2cc(OC)c(OC)c(OC)c2)ccc1Oc1nc(NCCO)nc(N2CCOCC2)n1	8.97% (active)	29%	19.4%	-25.7% (active)	9.81% (active)	12.6%	-5.48% (active)	47.8%	-19.1% (active)	-9.13% (active)	-21.5% (active)	15.2%	12.4%	-36.9% (active)	37.7%	3.03% (active)	-4.12% (active)	–	31.5%	-3.2% (active)
Cn1ccnc1C(=O)/C=C/c1ccc(NC(=O)Nc2ccc(Cl)cc2)cc1	47.6%	84.2%	73.4%	70.1%	81.8%	85.9%	83.1%	100%	84.4%	47.1%	93.6%	74.4%	78.9%	62.6%	78.8%	91.2%	92.2%	–	89.9%	110%

Reference: PubChem BioAssay (NCI)
